In PubChem BioAssay (EPA / NIEHS) one finds outcome and AC50 data, which are given here for four compounds.

Activity calls are given as the source filed them. The calls were made as follows: active = hit-call score of the fitted dose curve at least 0.9, where 1 is the maximum; inactive = score below 0.9.

Assay [1] can be described thus: CEETOX_H295R_PROG: CeeTox H295R High-throughput Steroidogenesis Assay for Progesterone (PROG) (AID 2283442).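 As to AC50: human H295R adrenal cells primed with 10 µM forskolin before dosing; progesterone secreted into medium by H295R cells measured by HPLC-MS/MS.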 Particulars: actives raise or lower the signal. In a few lines:
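Adrenal H295R line, forskolin-stimulated (10 uM, 48 h) before dosing. 48 h exposure, 0.1% DMSO vehicle. Secreted progesterone by reverse-phase HPLC with ESI+ MS/MS quantification; DMSO-normalised bidirectional curve fit.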

Read-out in assay [2]: Tumor necrosis factor receptor superfamily member 6 (Homo sapiens) (UniProt P25445)
Description: LTEA_HepaRG_FAS: Life Technologies and Expression Analysis (LTEA) Assay for Fas cell surface death receptor (FAS) using HepaRG (AID 2283447). The following applies: mRNA level, 48 h; actives raise or lower the signal. The essentials:
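Differentiated HepaRG cells in serum-free induction medium were exposed 48 h to 8 half-log concentrations up to 100 uM in 0.5% DMSO, in duplicate. FAS mRNA was measured by qRT-PCR normalised to ACTB, GAPDH and POLR2A; bidirectional fit versus DMSO.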

Read-out in assay [3]: Fatty acid synthase (Homo sapiens) (UniProt P49327)
Description: LTEA_HepaRG_FASN: Life Technologies and Expression Analysis (LTEA) Assay for Fatty Acid Synthase (FASN) using HepaRG (AID 2283448). The following applies: mRNA level, 48 h; actives raise or lower the signal. In a few lines:
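In human HepaRG cultures, 48 h chemical exposure (up to 100 uM, 0.5% DMSO) preceded TaqMan qRT-PCR of FASN.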

Read-out in assay [4]: Cyclin Dependent Kinase Inhibitor 1A (CDKN1A), CDKN1A (gene 1026)
Description: LTEA_HepaRG_CDKN1A: Life Technologies and Expression Analysis (LTEA) Assay for Cyclin Dependent Kinase Inhibitor 1A (CDKN1A) using HepaRG (AID 2283450). Particulars: mRNA level, 48 h; actives raise or lower the signal. The essentials:
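Cryopreserved HepaRG cells were plated and cultured 48 h, then switched to serum-free induction medium. Chemicals (eight half-log concentrations, top 100 uM, 0.5% DMSO) were applied for 48 h. Lysates underwent qRT-PCR for CDKN1A with housekeeping normalization.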

Read-out in assay [5]: Cyclin D1 (CCND1), CCND1 (gene 595)
Description: LTEA_HepaRG_CCND1: Life Technologies and Expression Analysis (LTEA) Assay for Cyclin D1 (CCND1) using HepaRG (AID 2283451). Particulars: mRNA level, 48 h; actives raise or lower the signal. The essentials:
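Human liver HepaRG line; 48 h dosing, 8 conc. ≤100 uM, 0.5% DMSO; TaqMan qRT-PCR mRNA, 3 housekeeping genes; bidirectional curve fit vs DMSO.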

Read-out in assay [6]: catalase (CAT), CAT (gene 847)
Description: LTEA_HepaRG_CAT: Life Technologies and Expression Analysis (LTEA) Assay for catalase (CAT) using HepaRG (AID 2283452). Particulars: mRNA level, 48 h; actives raise or lower the signal. The essentials: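 HepaRG cells in serum-free induction medium, 0.5% DMSO vehicle, exposed 48 h in duplicate over 8 half-log concentrations from 100 uM. CAT mRNA measured by qRT-PCR, normalized to ACTB, GAPDH, POLR2A; bidirectional fit versus DMSO.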

Read-out in assay [7]: flavin-containing dimethylaniline monooxygenases 3 (FMO3), FMO3 (gene 2328)
Description: LTEA_HepaRG_FMO3: Life Technologies and Expression Analysis (LTEA) Assay for flavin-containing dimethylaniline monooxygenases 3 (FMO3) using HepaRG (AID 2283453). Particulars: mRNA level, 48 h; actives raise or lower the signal. In a few lines:
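Eight-point concentration-response in serum-free HepaRG cultures (top 100 uM, 0.5% DMSO, 48 h). Read-out: FMO3 mRNA level normalized to three endogenous control genes, fitted bidirectionally versus vehicle.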

Read-out in assay [8]: Cytochrome P450 (CYP1A1), CYP1A1 (gene 1543)
Description: LTEA_HepaRG_CYP1A1: Life Technologies and Expression Analysis (LTEA) Assay for Cytochrome P450 (CYP1A1) using HepaRG (AID 2283454). Particulars: mRNA level, 48 h; actives raise or lower the signal. The essentials:
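Induction of CYP1A1 mRNA in a human hepatic cell line was measured 48 h after dosing, with 1 mM phenobarbital as induction positive control and 0.5% DMSO vehicle as baseline for bidirectional curve fitting.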

Read-out in assay [9]: CFLAR gene, CFLAR (gene 8837)
Description: LTEA_HepaRG_CFLAR: Life Technologies and Expression Analysis (LTEA) Assay for CFLAR gene using HepaRG (AID 2283455). Particulars: mRNA level, 48 h; actives raise or lower the signal. The essentials:
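qRT-PCR read-out (Fluidigm/TaqMan) of CFLAR mRNA, normalized to three housekeeping genes, in differentiated human HepaRG cells after 48 h chemical exposure; 8-point half-log series from 100 uM in 0.5% DMSO; bidirectional curve fitting versus DMSO.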

Read-out in assay [10]: Forkhead box O1 (FOXO1), FOXO1 (gene 2308)
Description: LTEA_HepaRG_FOXO1: Life Technologies and Expression Analysis (LTEA) Assay for Forkhead box O1 (FOXO1) using HepaRG (AID 2283456). Particulars: mRNA level, 48 h; actives raise or lower the signal. The essentials:
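HepaRG, 48 h exposure, 8-pt half-log series from 100 uM in 0.5% DMSO, duplicates; Fluidigm qRT-PCR mRNA, housekeeping-normalised; bidirectional fit vs DMSO baseline.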

Read-out in assay [11]: growth arrest and DNA damage 45 (GADD45A), GADD45A (gene 1647)
Description: LTEA_HepaRG_GADD45A: Life Technologies and Expression Analysis (LTEA) Assay for growth arrest and DNA damage 45 (GADD45A) using HepaRG (AID 2283458). The following applies: mRNA level, 48 h; actives raise or lower the signal. In a few lines: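 Eight-point concentration-response in HepaRG cells: 48 h chemical exposure, 0.5% DMSO vehicle, top dose 100 uM. Normalized qRT-PCR mRNA readout with bidirectional fitting relative to DMSO.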

Read-out in assay [12]: Forkhead box O3 (FOXO3), FOXO3 (gene 2309)
Description: LTEA_HepaRG_FOXO3: Life Technologies and Expression Analysis (LTEA) Assay for Forkhead box O3 (FOXO3) using HepaRG (AID 2283459). Particulars: mRNA level, 48 h; actives raise or lower the signal. In a few lines: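 qRT-PCR readout of FOXO3 transcript, normalized to three housekeeping genes (ACTB, GAPDH, POLR2A); gain or loss fitted against 0.5% DMSO vehicle. HepaRG cells, 48 h chemical exposure, 8-point half-log series, top 100 uM.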

Read-out in assay [13]: growth arrest and DNA damage 45 (GADD45B), GADD45B (gene 4616)
Description: LTEA_HepaRG_GADD45B: Life Technologies and Expression Analysis (LTEA) Assay for growth arrest and DNA damage 45 (GADD45B) using HepaRG (AID 2283461). The following applies: mRNA level, 48 h; actives raise or lower the signal. The essentials: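 Values are bidirectional concentration-response fits against 0.5% DMSO controls. Underlying data: qRT-PCR mRNA levels in human HepaRG liver cells treated 48 h in serum-free induction medium, eight concentrations topping at 100 uM.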

Read-out in assay [14]: ABC Transporter (ABCC3), ABCC3 (gene 8714)
Description: LTEA_HepaRG_ABCC3: Life Technologies and Expression Analysis (LTEA) Assay for ABC Transporter (ABCC3) using HepaRG (AID 2283462). The following applies: mRNA level, 48 h; actives raise or lower the signal. In a few lines:
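Differentiated HepaRG liver cells receive test chemicals at eight concentrations (max 100 uM) for 48 h. Expression of ABCC3 is quantified by qRT-PCR against ACTB, GAPDH and POLR2A, and activity is fitted in both directions against the DMSO control.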

The nature of assay [15]: CEETOX_H295R_DOC: CeeTox H295R High-throughput Steroidogenesis Assay for DOC (AID 2283439). Particulars: actives raise or lower the signal. In a few lines: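 H295R, fsk 10 uM ×48 h pre, cmpd ×48 h (0.1% DMSO). Media → MTBE extr. → LC-MS/MS, DOC. Bidirectional fit vs DMSO; MTT viability same wells, re-test diluted if <70%.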
Read-out in assay [16]: Cyclin D2 (CCND2), CCND2 (gene 894)
Description: LTEA_HepaRG_CCND2: Life Technologies and Expression Analysis (LTEA) Assay for Cyclin D2 (CCND2) using HepaRG (AID 2283449).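 Also: CCND2 transcript measured by TaqMan qRT-PCR and normalised to three housekeeping genes.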 The following applies: mRNA level, 48 h; actives raise or lower the signal. In a few lines:
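HepaRG, 48 h dosing, 8-pt half-log curve from 100 uM, 0.5% DMSO; duplicate wells. Readout: CCND2 transcript by microfluidic qRT-PCR, housekeeping-normalised; bidirectional fit vs DMSO baseline.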

Read-out in assay [17]: ABC Transporter (ABCB1), ABCB1 (gene 5243)
Description: LTEA_HepaRG_ABCB1: Life Technologies and Expression Analysis (LTEA) Assay for ABC Transporter (ABCB1) using HepaRG (AID 2283460). Particulars: mRNA level, 48 h; actives raise or lower the signal. The essentials: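 HepaRG, 48 h exposure, 8-pt half-log series from 100 uM, 0.5% DMSO vehicle, duplicates. Readout: ABCB1 transcript by Fluidigm TaqMan qRT-PCR, housekeeping-normalized; bidirectional curve fit vs DMSO baseline.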

A short description of assay [18]: CEETOX_H295R_ESTRADIOL: CeeTox H295R High-throughput Steroidogenesis Assay for Estradiol (AID 2283440).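 Also: estradiol secreted into medium quantified by LC-MS/MS after dansyl derivatisation.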 The following applies: actives raise or lower the signal. In a few lines: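 Following OECD 456 with minor changes, H295R cells received 10 uM forskolin for 48 h and then test chemical for 48 h. Hormone output was read by HPLC-MS/MS, with cytotoxic concentrations diluted until MTT viability reached ≥70%.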

Assay [19] in a line: CEETOX_H295R_ESTRONE: CeeTox H295R High-throughput Steroidogenesis Assay for Estrone (AID 2283441).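 Also: estrone secreted into medium measured by LC-MS/MS after dansyl derivatization.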 Particulars: actives raise or lower the signal. In a few lines: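 Forskolin-stimulated H295R cells are treated 48 h with chemical, and estrone in the medium is measured by LC-MS/MS. Activity is fitted in both directions relative to DMSO controls, with chemicals diluted until MTT viability reaches at least 70%.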

Sequence of Fatty acid synthase (Homo sapiens) (P49327 whole entry, looked up): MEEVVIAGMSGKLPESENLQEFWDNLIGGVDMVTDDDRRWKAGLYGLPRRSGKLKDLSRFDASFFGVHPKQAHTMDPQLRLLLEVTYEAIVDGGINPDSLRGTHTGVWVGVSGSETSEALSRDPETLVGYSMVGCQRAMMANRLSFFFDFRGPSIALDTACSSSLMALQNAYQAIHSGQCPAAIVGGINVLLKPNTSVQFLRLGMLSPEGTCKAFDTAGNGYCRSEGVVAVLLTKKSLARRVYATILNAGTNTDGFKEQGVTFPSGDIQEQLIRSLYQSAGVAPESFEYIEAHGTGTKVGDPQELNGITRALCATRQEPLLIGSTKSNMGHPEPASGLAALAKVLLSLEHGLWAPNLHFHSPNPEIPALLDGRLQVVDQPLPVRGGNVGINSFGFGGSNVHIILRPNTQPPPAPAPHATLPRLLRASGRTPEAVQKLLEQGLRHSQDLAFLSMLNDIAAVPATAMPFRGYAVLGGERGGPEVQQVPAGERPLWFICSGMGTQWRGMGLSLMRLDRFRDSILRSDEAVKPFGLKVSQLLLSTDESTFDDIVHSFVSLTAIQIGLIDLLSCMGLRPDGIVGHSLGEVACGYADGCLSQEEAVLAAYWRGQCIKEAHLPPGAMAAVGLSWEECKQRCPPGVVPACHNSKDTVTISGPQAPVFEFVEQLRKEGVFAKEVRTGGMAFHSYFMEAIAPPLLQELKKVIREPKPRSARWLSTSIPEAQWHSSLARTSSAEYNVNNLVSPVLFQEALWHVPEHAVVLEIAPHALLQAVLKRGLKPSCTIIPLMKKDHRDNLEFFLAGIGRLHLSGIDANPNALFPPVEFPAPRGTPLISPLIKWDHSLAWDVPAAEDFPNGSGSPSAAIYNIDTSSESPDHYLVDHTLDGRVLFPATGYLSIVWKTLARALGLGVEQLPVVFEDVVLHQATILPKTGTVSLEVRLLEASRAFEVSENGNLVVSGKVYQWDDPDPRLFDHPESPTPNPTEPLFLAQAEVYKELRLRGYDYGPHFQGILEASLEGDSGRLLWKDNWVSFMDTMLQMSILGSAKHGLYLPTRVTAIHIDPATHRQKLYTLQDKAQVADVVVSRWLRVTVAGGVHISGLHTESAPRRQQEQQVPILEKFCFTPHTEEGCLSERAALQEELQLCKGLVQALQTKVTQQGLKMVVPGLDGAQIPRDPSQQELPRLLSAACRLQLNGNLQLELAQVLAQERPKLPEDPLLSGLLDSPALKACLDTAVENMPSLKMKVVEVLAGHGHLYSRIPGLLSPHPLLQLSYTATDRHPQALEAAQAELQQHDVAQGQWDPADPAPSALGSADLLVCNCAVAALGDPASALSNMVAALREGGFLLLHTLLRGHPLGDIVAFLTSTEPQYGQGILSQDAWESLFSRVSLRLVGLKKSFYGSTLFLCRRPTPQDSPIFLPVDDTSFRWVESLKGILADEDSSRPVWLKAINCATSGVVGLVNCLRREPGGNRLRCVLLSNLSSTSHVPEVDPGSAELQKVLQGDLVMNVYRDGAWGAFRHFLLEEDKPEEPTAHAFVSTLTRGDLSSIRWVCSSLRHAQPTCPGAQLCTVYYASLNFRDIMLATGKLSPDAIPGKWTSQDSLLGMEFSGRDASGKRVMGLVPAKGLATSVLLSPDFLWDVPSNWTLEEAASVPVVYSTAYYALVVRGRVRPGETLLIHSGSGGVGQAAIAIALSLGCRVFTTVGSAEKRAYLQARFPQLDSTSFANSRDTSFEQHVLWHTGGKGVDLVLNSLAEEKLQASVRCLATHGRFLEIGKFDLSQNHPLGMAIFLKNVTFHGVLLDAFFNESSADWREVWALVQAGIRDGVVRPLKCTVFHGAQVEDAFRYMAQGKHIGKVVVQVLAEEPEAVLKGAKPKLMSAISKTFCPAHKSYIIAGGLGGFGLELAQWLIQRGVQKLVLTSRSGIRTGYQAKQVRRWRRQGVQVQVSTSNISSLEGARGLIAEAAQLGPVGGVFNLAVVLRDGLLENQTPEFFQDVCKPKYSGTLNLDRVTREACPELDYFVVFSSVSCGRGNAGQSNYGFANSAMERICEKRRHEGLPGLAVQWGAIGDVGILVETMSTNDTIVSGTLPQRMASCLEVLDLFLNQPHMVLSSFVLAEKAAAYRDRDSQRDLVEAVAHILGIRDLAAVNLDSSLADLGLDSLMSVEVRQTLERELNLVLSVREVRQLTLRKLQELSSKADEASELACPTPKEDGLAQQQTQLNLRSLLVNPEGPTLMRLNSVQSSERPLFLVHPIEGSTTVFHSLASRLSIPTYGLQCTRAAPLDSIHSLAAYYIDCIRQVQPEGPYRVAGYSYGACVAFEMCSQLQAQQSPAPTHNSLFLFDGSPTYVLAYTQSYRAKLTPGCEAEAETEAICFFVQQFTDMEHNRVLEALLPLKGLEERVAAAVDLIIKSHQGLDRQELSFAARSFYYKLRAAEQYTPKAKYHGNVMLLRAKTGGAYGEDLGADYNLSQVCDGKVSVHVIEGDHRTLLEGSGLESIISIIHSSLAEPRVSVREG

Usually AC50 stands for the concentration at which the activity in the assay is half-maximal. As to `CC(C)=CCCC(C)=CC=O`, the result in [1], in [2], in [3], in assay [4], in assay [5] and in assay [6] was inactive. For the same compound, the compound was called inactive in [7], in [9], in [10], in assay [11], in assay [12] and in [13]. Also, the compound was called inactive in assay [14]. For the same compound, the AC50 in assay [8] is 63.9 µM (active).

On to `CN(C)c1ccc(Cc2ccc(N(C)C)cc2)cc1`, for which the compound was classed as inactive in assay [15], in assay [3], in [16], in assay [4], in [5] and in assay [6]. The outcome in assay [9], in assay [10], in [11], in assay [12], in assay [17] and in [13] was inactive. In addition, in assay [14], the call was inactive. Also, the AC50 in assay [1] is 3.81 µM (active); in assay [2], 50 µM (active); in [7] it was 83.1 µM (active).

Take `Cc1c(-c2cccnc2)c2ccccc2n1CCCCC(=O)O`: in assay [1], the AC50 is 7.25 µM (active). The compound was classed as inactive in assay [2], in assay [3], in [16], in assay [4], in [5] and in assay [6]. The result in assay [7], in [9], in assay [10], in assay [11], in [12] and in assay [13] was inactive. In addition, the compound was called inactive in assay [14].

Take `CCC(C)(C)C(=O)O[C@H]1C[C@@H](C)C=C2C=C[C@H](C)[C@H](CC[C@@H]3C[C@@H](O)CC(=O)O3)[C@H]21`: the AC50 in [15] is 0.581 µM (active); in assay [1] it was 0.24 µM (active); in assay [3], 10.9 µM (active); in assay [17] it was 31.7 µM (active). The compound was classed as inactive in assay [18], in assay [19], in assay [2], in [16], in assay [4] and in [5]. Besides, the compound was classed as inactive in [6], in assay [7], in [9], in assay [10], in assay [11] and in assay [12]. Also, the compound was classed as inactive in assay [13] and in [14].
